This is an account of results in PubChem BioAssay.

Assay [1] in a line: resazurin metabolic signal in HepG2 cells – cell-based, resazurin fluorescence, 24 h, PK04 Diversity Set, profiling panel (AID 1172). The note with it: HepG2 viability, higher = more signal.
Assay [2] in a line: budding yeast growth changes without added modifier – OD600, strain BY4716, 24 h, basal condition, primary screen (AID 1173). The note with it: S. cerevisiae BY4716 growth, OD600, 24 h; higher = more signal, called active from +8 up or from −8 down.
Assay [3] in a line: viability profiling in MM1S myeloma cells – cell-based, resazurin fluorescence, basal, 24 h, PK04 Diversity Set, profiling panel (AID 1174). Conditions: higher = more signal, called active from +8 up or from −8 down. On the technique in general: Resazurin is reduced to fluorescent resorufin, in cell work by metabolically active cells.
Assay [4] deals with Dihydroorotate dehydrogenase (quinone), mitochondrial (Plasmodium falciparum (isolate 3D7)) (UniProt Q08210). The experiment in a line: inhibition of P. falciparum DHODH – biochemical, C-terminal His tag, absorbance 600 nm, primary screen (AID 1175).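 Also: recombinant parasite enzyme with a five histidine tag at its C terminus.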 The note with it: PfDHODH enzyme, DCIP absorbance 600 nm; higher = more signal, called active from +8 up or from −8 down.
Sequence of Dihydroorotate dehydrogenase (quinone), mitochondrial (Plasmodium falciparum (isolate 3D7)) (Q08210 whole entry, looked up): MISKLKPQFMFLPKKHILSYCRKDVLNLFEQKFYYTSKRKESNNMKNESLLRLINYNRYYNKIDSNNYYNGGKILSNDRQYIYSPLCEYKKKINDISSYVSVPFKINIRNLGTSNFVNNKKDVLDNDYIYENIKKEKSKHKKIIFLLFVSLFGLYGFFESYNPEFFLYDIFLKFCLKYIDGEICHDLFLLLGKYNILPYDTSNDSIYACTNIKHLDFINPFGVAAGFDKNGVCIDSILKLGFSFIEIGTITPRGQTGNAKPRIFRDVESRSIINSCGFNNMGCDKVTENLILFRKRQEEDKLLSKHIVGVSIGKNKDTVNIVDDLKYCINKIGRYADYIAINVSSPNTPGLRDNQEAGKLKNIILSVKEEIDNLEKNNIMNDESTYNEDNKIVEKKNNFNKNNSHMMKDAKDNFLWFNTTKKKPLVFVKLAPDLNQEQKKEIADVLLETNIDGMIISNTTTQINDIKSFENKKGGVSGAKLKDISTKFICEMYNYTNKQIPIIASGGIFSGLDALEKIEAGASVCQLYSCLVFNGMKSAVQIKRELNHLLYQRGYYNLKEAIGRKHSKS
Assay [5] is described as follows: inhibition of PAO1 biofilm formation – strain PAO1, LB-PBS medium, absorbance 600 nm, primary screen (AID 1176). Conditions: P. aeruginosa PAO1 growth/biofilm, A600, 12 h; higher = more signal.
Assay [6] is described as follows: growth modulation of vineyard yeast isolate – strain RM11-1a, OD600, basal, 24 h, primary screen (AID 1177).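 Also: cultures grown under basal conditions with no added stressor.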 The note with it: S. cerevisiae RM11-1a growth, OD600, 24 h; higher = more signal, called active from +8 up or from −8 down.
Assay [7] is described as follows: growth of efflux-deficient E. coli DRC39 – strain DRC39, OD650, 24 h, E. coli filamentation inducers, primary screen (AID 1178).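 Also: growth measured as culture turbidity by optical density at 650 nm.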 Conditions: E. coli DRC39 acrAB, higher = more signal, called active from +8 up or from −8 down.
Assay [8] is described as follows: growth of efflux-deficient E. coli DRC39 – strain DRC39, OD650, 48 h, E. coli filamentation inducers, primary screen (AID 1179).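 Also: screen aims at cell division blockers that make cells filament.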 Conditions: E. coli DRC39 delta-acrAB growth, higher = more signal, called active from +8 up or from −8 down.
The nature of assay [9]: viability profiling in RPMI8226 myeloma cells – cell-based, resazurin fluorescence, basal, 24 h, PK04 Diversity Set, profiling panel (AID 1180).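 Also: RPMI8826 multiple myeloma cell line at 5000 cells per well.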 Conditions: higher = more signal.
Assay [10] concerns the target E3 ubiquitin-protein ligase XIAP (Homo sapiens) (UniProt P98170). The experiment in a line: small molecules binding XIAP protein – biophysical, small-molecule microarray, fluorescence 635 nm, primary screen (AID 1181).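 Also: score merges 667 nm emission and signal to noise over triplicate slides.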 The note with it: higher = more signal.
Assay [11] deals with XIP peptide (Xip251-270) binding. The experiment in a line: XIP fragment 251-270 binding compounds – biochemical, small-molecule microarray, fluorescence 635/667 nm, 0.1 µg/mL protein, primary screen (AID 1182). The note with it: fluorescent protein binding, 635 nm, higher = more signal, called active from +8 up or from −8 down.
The subject of assay [12] is XIP peptide (Xip251-270). The experiment in a line: compounds binding XIP fragment 251-270 – biochemical, small-molecule microarray, fluorescence 635/667 nm, 0.5 µg/mL protein, primary screen (AID 1183). Conditions: fluorescence 635 nm, higher = more signal.
Assay [13] can be described thus: blood-stage malaria parasite viability loss – strain 3D7, DAPI fluorescence, 100 nL, primary screen (AID 1184).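 Also: parasites grown inside human red blood cells in medium with human serum.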 Conditions: P. falciparum 3D7 growth, 3 d, higher = more signal.
Assay [14] has as its target Homeobox protein Hox-A13 (Mus musculus) (UniProt Q62424). The experiment in a line: disruptors of Hoxa13 oligonucleotide interaction – biochemical, fluorescence polarization, labeled oligonucleotide, primary screen (AID 1185). Conditions: Hoxa13:DNA binding, 15 min, higher = more signal, called active from +8 up or from −8 down. On the technique in general: In fluorescence polarisation assays a small probe gives low polarisation when free and higher when bound to something large.

A short description of assay [15]: blockers of DNA damage checkpoint Chk1 activation – imaging, HeLa, hydroxyurea, phospho-Chk1 antibody, percent positive cells, primary screen (AID 1186). Conditions: hydroxyurea-induced phospho-Chk1 immunofluorescence imaging, higher = more signal.
The nature of assay [16]: blockers of DNA damage checkpoint Chk1 activation – imaging, HeLa, hydroxyurea, phospho-Chk1 nuclear intensity, primary screen (AID 1187). The note with it: hydroxyurea-induced phospho-Chk1 immunofluorescence imaging, higher = more signal.

Molecules are shown by their SMILES. Activity calls are given as the source filed them. Unless noted, no rule for the calls is given here.

Sequence of Homeobox protein Hox-A13 (Mus musculus) (Q62424 whole entry, looked up): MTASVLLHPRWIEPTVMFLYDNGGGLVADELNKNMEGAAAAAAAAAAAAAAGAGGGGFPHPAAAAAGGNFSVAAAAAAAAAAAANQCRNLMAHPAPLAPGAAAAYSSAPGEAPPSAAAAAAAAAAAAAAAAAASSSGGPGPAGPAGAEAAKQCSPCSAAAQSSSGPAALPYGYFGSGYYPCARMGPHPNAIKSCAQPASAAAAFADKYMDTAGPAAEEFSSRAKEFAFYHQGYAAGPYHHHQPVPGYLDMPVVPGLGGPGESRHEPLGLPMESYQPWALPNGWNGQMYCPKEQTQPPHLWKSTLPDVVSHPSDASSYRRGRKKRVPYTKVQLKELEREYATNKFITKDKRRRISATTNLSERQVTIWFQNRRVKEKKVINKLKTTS
Sequence of E3 ubiquitin-protein ligase XIAP (Homo sapiens) (P98170 whole entry, looked up, the tested form may be a part): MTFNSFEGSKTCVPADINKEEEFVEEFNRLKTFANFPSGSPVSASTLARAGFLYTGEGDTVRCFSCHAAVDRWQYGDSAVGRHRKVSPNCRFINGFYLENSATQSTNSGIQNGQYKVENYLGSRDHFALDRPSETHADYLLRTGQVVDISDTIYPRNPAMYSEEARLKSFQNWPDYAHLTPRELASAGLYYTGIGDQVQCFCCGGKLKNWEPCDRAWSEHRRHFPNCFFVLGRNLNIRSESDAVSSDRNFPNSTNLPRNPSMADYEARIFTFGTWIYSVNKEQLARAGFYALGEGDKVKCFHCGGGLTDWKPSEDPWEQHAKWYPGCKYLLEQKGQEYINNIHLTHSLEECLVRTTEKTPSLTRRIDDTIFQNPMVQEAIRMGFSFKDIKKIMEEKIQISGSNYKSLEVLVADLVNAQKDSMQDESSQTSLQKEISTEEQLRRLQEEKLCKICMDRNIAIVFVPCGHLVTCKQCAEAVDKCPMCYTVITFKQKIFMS

Turning to `CC1CC/C=C\[C@H]2OC34C=CCN(C(C)C)C(=O)[C@H]3N(CCCCCO)C(=O)[C@@H]4C2C(=O)O1` (stereo not given in full), the z-score was 0.551 in assay [1]; -0.436 (inactive) in [2]; 1.46 (inactive) in [3]; -1.28 (inactive) in assay [5]; -0.171 (inactive) in [6]; 1.01 (inactive) in [7]. Besides, the z-score in assay [8] was 1.07 (inactive); in [9], 0.894; in assay [13], 1.17; in assay [14], -3.89 (inactive); in [15], 0.453 (inactive); in [16], 0.532 (inactive). Besides, the composite z-score in assay [4] was -1.16 (inactive); in assay [10], -0.304; in assay [11], -0.572 (inactive); in assay [12] it was -1.17.

Turning to `COc1ccc([Si](C)(C)[C@H]2[C@H](CCn3cc([C@H](O)c4ccccc4)nn3)O[C@@]3(C(=O)N(Cc4ccc(N5CCOC5=O)cc4)c4ccccc43)[C@@H]2C)cc1`, the z-score is -0.27 in [1]; 0.574 (inactive) in assay [2]; -0.412 (inactive) in [3]; 1.04 (inactive) in assay [5]; 2.18 (inactive) in assay [6]; 0.205 (inactive) in [7]. The z-score in assay [8] was 0.139 (inactive); in [9], 0.129; in assay [13], -2.29; in assay [14] it was -2.28 (inactive); in [15], -0.138 (inactive); in assay [16] it was -0.0848 (inactive). For the same molecule, the composite z-score in assay [4] is 0.624 (inactive); in [10], -0.171; in assay [11], -0.47 (inactive); in assay [12], 0.103.

With `C=C(CCCC)C(=O)CC[C@@H](OC(=O)c1cccnc1)c1ccccc1OCCO`, the z-score in assay [1] is 0.0748; in assay [2], -3.02 (inactive); in assay [3] it was -1.22 (inactive); in assay [5], -0.153 (inactive); in assay [6], 0.231 (inactive); in assay [7] it was 0.604 (inactive). The z-score in assay [8] is 0.448 (inactive); in assay [9], -2.39; in assay [13], -3.08; in assay [14], -3.61 (inactive); in [15], -0.383 (inactive); in [16] it was -0.227 (inactive). Further, the composite z-score in assay [4] was -2.63 (inactive); in assay [10], 0.0325; in [11] it was -0.451 (inactive); in assay [12], -0.0138.

With `COCCOC(=O)N1C(=O)[C@@]2(c3cc(C#Cc4ccc(OC)cc4)ccc31)[C@H](C(=O)N1CCN(c3ncccn3)CC1)[C@H]1C(=O)O[C@H](c3ccccc3)[C@H](c3ccccc3)N1[C@@H]2c1ccccc1OCCO`, the z-score is 0.205 in assay [1]; 2.91 (inactive) in [2]; -0.353 (inactive) in [3]; 3.8 (inactive) in assay [5]; 4.28 (inactive) in assay [6]; -0.269 (inactive) in [7]. The z-score in [8] is 0.188 (inactive); in assay [9] it was 0.35; in [13], -1.51; in assay [14], -0.114 (inactive); in assay [15], -0.019 (inactive); in [16], -0.0377 (inactive). The composite z-score in [4] was 0.27 (inactive); in assay [10], -0.0928; in [11], -0.148 (inactive); in assay [12], 0.561.

On to `CC(C)C(O)C1C=CC2C(=O)N(C)C(=O)C2N1Nc1ccccc1` (stereo not given), for which the z-score was -0.0778 in assay [1]; -0.411 (inactive) in [2]; -0.84 (inactive) in [3]; 0.931 (inactive) in assay [5]; 0.0222 (inactive) in [6]; -0.219 (inactive) in [7]. For the same molecule, the z-score is -0.434 (inactive) in assay [8]; -1.29 in [9]; 0.771 in assay [13]; -1.81 (inactive) in [14]; 0.331 (inactive) in assay [15]; 0.193 (inactive) in assay [16]. Also, the composite z-score in [4] is -0.482 (inactive); in assay [10] it was 0.0159; in assay [11], 0.292 (inactive); in assay [12], 0.655.

Turning to `C[C@H]1C2=C3C(CC[C@H]4C(OCc5ccc(F)cc5C(F)(F)F)OC[C@](C)([C@@H]34)N(C(=O)OC(C)(C)C)C2)C(CO)C1CO` (stereo not given in full), the z-score in assay [1] was -1.49; in assay [2], 0.964 (inactive); in assay [3], -2.08 (inactive); in assay [5], 2.31 (inactive); in assay [6] it was 1.04 (inactive); in assay [7], -1.36 (inactive). Also, the z-score was -0.895 (inactive) in [8]; -1.62 in assay [9]; -0.736 in [13]; -4.04 (inactive) in assay [14]; 0.491 (inactive) in assay [15]; 0.52 (inactive) in assay [16]. Besides, the composite z-score in assay [4] is -0.108 (inactive); in [10], 0.147; in assay [11], 0.456 (inactive); in assay [12] it was 0.724.

As for `Cc1ccc(S[C@]2(C(=O)NC3CC3)CC(=O)N(Cc3ccccc3Cl)[C@@H]2c2ccc(CO)cc2I)cc1`, the z-score is -0.451 in assay [1]; -4.44 (inactive) in assay [2]; -3.72 (inactive) in [3]; 0.348 (inactive) in assay [5]; -0.526 (inactive) in assay [6]; 0.17 (inactive) in assay [7]. The z-score in assay [8] was 0.932 (inactive); in assay [9], -1.61; in assay [13], 0.287; in [14], -1.54 (inactive); in [15], 0.159 (inactive); in assay [16] it was 0.858 (inactive). Besides, the composite z-score in assay [4] was -2.13 (inactive); in assay [10], -0.0118; in assay [11], 0.98 (inactive); in assay [12], 0.824.

As to `O=C1OCC=C[C@H]2OC34C=CCN(c5ccc(Cl)cc5)C(=O)[C@H]3N(CCCCCO)C(=O)[C@@H]4[C@@H]12` (stereo not given in full), the z-score is -0.46 in assay [1]; -1.1 (inactive) in assay [2]; -0.338 (inactive) in assay [3]; -0.0963 (inactive) in assay [5]; 0.119 (inactive) in assay [6]; 0.602 (inactive) in assay [7]. Further, the z-score is 0.182 (inactive) in [8]; 0.0508 in assay [9]; -0.826 in assay [13]; -3.66 (inactive) in [14]; -0.11 (inactive) in assay [15]; -0.281 (inactive) in assay [16]. In addition, the composite z-score is 0.193 (inactive) in assay [4], 0.287 in [10], -0.0492 (inactive) in [11] and -0.192 in assay [12].

On to `CCOC(=O)C[C@H]1[C@H](OC(=O)Cc2ccc3c(c2)OCO3)[C@@H](NC(=O)C2CCCCC2)c2cc(OCCCO)ccc2N1C(=O)c1ccc2ccccc2n1`, for which the z-score is 0.306 in assay [1]; -1.65 (inactive) in assay [2]; 0.773 (inactive) in assay [3]; -1.93 (inactive) in [5]; 0.133 (inactive) in [6]; 0.777 (inactive) in assay [7]. The z-score in assay [8] is 0.259 (inactive); in assay [9] it was -0.338; in assay [13] it was -2.04; in [14], -3.76 (inactive); in [15] it was 0.404 (inactive); in [16], -0.0148 (inactive). Besides, the composite z-score was -3.08 (inactive) in [4], 0.302 in [10], 1.35 (inactive) in [11] and 0.639 in [12].

As to `C=CCN1C(=O)[C@]2(CC=C)N=C(c3ccc(OCCCO)cc3)O[C@@H]2c2ccccc21`, the z-score is -0.956 in assay [1]; -2.51 (inactive) in assay [2]; -3.23 (inactive) in assay [3]; 1.26 (inactive) in assay [5]; 0.506 (inactive) in assay [6]; 0.578 (inactive) in assay [7]. Also, the z-score in [8] is 0.509 (inactive); in assay [9] it was -3.09; in [13], -1.96; in assay [14], -0.0163 (inactive); in assay [15], -0.0194 (inactive); in [16], 0.169 (inactive). The composite z-score in assay [4] was 0.0306 (inactive); in assay [10] it was 0.197; in assay [11], 0.935 (inactive); in [12] it was 0.707.
